Experimental findings from PubChem BioAssay (NCATS) are described below.

A number with no mark means an inactive call. Records with an inconclusive call do not appear. Active and inactive are the calls of the source. Unless noted, calls follow the shape of the dose curve; as a rule, active = well fitted curve in either direction with a large enough effect (not every such curve was filed as active); inconclusive = small, poorly fitted or top-dose-only effect, or another doubt; inactive = flat fitted curve, though single readings scatter.

The target in assay [1] is Lysosomal acid glucosylceramidase (Homo sapiens) (UniProt P04062). Nature of the assay: Glucocerebrosidase-p2 (AID 348; in the data active = potency below about 10 µM; also: potency is read from the fitted curve at half-maximal effect). Conditions: purified GBA, blue fluorogenic substrate, 40 min. The gist of the method: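 Compounds titrated from 0.6 nM upwards against 0.2 nM enzyme in pH 5.9 citric acid/KH2PO4, taurocholate, tween-20; blue fluorogenic substrate 80 uM, 40 min room temperature, stopped and read Ex 365/Em 440 for AC50.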
Sequence of Lysosomal acid glucosylceramidase (Homo sapiens) (P04062 whole entry, looked up): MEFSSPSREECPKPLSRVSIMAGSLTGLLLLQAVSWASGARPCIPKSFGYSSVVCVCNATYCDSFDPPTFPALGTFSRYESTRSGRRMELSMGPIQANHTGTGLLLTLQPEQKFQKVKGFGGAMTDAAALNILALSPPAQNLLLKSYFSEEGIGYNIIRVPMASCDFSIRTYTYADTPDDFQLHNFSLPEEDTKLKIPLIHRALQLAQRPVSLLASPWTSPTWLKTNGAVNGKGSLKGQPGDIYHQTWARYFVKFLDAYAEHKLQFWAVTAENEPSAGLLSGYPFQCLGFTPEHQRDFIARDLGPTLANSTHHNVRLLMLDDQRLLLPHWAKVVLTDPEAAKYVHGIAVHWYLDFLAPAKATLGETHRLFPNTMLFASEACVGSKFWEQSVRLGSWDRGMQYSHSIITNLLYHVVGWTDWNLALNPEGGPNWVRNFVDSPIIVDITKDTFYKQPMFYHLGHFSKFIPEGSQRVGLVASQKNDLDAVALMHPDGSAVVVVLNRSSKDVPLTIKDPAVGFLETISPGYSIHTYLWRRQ

Assay [2] is described as follows: AP1 Signaling Pathway (AID 357).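 Also: ME-180 reporter cells stimulated with EGF at its EC50 level; % is scaled to controls: 0 for no effect and ±100 for the full control effect.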 Particulars: ME-180 AP-1-bla reporter, EGF-induced, beta-lactamase ratio, 5 h; at 7.69 µM (top of the series) unless noted. In outline:
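Beta-lactamase reporter under AP-1 response element, ME-180 background. Stimulus: EC50 EGF. Compound exposure 5 h, 37 °C. Detection: CCF4, 2.5 h RT, 460/530 nm. Values: AC50 from titration.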

A short description of assay [3]: NFAT Signaling Pathway (AID 444).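 Also: carbachol stimulus at about its EC50 of 1 µM final; % is scaled to controls: 0 for no effect and ±100 for the full control effect.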 Conditions: Jurkat NFAT-bla M1, carbachol, beta-lactamase ratio, 5 h; at 7.69 µM (top of the series) unless noted. The gist of the method:
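Jurkat cells carrying an NFAT-driven β-lactamase reporter and co-transfected muscarinic M1 receptor were treated with compound plus carbachol (1 uM final, an EC50 level) for 5 h at 37 °C. CCF4 loading followed for 1 h at RT; 460/530 nm ratio gave %activity.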

The nature of assay [4]: Stat Signaling Pathway (AID 446).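 Also: ME-180 cervical cancer cells given 40 pM IL-6 alongside compound; SIE-controlled beta-lactamase reporter measured as 460/530 nm FRET emission ratio; % is scaled to controls: 0 for no effect and ±100 for the full control effect.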 Conditions: ME-180 (cervical carcinoma) SIE beta-lactamase reporter, IL-6 stimulated, 5 h; at 7.69 µM (top of the series) unless noted. In outline: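 IL-6/STAT signaling read in ME-180 cells via an SIE beta-lactamase reporter. Stimulus was 40 pM IL-6 (its AC50) for 5 hrs, so both activation and inhibition register.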
For assay [5], the target named is Glucocorticoid receptor (Homo sapiens) (UniProt P04150). Nature of the assay: GR-GFP Redistribution (AID 450;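 active = compounds whose dose series gives a full or clear partial fitted curve of increased nuclear translocation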; also: potency is read from the fitted curve at half-maximal effect). Particulars: U2OS GR-GFP nuclear translocation, laser cytometry, 2 h.
Sequence of Glucocorticoid receptor (Homo sapiens) (P04150 whole entry, looked up): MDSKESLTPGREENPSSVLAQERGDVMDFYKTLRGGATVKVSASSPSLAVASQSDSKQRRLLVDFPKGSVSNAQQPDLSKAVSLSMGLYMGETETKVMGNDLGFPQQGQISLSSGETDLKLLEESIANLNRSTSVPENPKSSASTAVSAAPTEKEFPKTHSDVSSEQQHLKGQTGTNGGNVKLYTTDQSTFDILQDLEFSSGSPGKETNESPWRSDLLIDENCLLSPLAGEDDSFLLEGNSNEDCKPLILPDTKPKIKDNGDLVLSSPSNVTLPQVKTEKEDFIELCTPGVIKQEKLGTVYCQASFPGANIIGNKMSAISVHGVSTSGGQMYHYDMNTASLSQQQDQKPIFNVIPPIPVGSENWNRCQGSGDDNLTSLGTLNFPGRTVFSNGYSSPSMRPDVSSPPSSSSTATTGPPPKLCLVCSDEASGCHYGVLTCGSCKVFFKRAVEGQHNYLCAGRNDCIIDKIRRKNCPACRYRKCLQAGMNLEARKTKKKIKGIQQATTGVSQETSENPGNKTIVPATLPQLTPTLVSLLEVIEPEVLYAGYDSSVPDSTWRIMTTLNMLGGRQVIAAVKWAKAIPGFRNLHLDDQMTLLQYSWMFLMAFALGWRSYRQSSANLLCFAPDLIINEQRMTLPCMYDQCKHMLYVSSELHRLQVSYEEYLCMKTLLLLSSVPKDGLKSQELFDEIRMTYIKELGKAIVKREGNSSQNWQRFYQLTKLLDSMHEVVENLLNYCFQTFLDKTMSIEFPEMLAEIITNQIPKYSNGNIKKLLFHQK
Assay [6] has the same target. Nature of the assay: GR-EFC Redistribution (AID 451; calls by dose curve; also: potency is read from the fitted curve at half-maximal effect). Conditions: CHO-K1 GR-EFC translocation, beta-gal luminescence, 2 h. The gist of the method:
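CHO-K1 cells stably expressing nuclear-localized β-gal enzyme acceptor and GR fused C-terminally to the enzyme donor fragment; ligand-driven nuclear translocation restores β-gal by complementation. Compounds titrated up to 46 uM final, 2 h at 37 °C; luminescence read.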

Assay [7] concerns the target Mitogen-activated protein kinase 10 (Mus musculus) (UniProt Q61831). Nature of the assay: JNK3 AlphaScreen Assay (AID 530).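 Also: kinase came from lysate of stimulated human HepG2 cells; signal reports phosphorylation of biotinylated GST-cJun 1-79 at Ser73 with 10 µM ATP; % is scaled to controls: 0 for no effect and ±100 for the full control effect.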 Particulars: JNK3 lysate, c-Jun phosphorylation; series mostly up to 11.4 µM. The gist of the method:
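Inhibitors reduce antibody binding to phosphorylated biotin-cJun, lowering AlphaScreen luminescence. Lysates from HepG2 cells pre-activated by IL-1beta plus TNF-alpha supplied JNK3; compounds were titrated.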

The target of assay [8] is 3',5'-cyclic-AMP phosphodiesterase 4B (Homo sapiens) (UniProt Q07343). Nature of the assay: qHTS Assay for Inhibitors of PDE-IV (AID 607; active = well fitted activation curve with a large enough effect in the main read-out, with a control signal flat, not every such curve was filed as active; also: % of control where 0% means no effect). Conditions: HEK293 ACTOne CNG channel cells, membrane potential fluorescence; series mostly up to 22.9 µM. In outline: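 Live HEK293 cells with a modified cyclic nucleotide-gated (CNG) channel report intracellular cAMP via membrane-potential dye fluorescence (ex 535/em 590 nm). Endogenous PDE-IV was targeted. Compounds were tested at up to 22.9 uM final; RO 20-1724 100 uM served as control.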
Sequence of 3',5'-cyclic-AMP phosphodiesterase 4B (Homo sapiens) (Q07343 whole entry, looked up): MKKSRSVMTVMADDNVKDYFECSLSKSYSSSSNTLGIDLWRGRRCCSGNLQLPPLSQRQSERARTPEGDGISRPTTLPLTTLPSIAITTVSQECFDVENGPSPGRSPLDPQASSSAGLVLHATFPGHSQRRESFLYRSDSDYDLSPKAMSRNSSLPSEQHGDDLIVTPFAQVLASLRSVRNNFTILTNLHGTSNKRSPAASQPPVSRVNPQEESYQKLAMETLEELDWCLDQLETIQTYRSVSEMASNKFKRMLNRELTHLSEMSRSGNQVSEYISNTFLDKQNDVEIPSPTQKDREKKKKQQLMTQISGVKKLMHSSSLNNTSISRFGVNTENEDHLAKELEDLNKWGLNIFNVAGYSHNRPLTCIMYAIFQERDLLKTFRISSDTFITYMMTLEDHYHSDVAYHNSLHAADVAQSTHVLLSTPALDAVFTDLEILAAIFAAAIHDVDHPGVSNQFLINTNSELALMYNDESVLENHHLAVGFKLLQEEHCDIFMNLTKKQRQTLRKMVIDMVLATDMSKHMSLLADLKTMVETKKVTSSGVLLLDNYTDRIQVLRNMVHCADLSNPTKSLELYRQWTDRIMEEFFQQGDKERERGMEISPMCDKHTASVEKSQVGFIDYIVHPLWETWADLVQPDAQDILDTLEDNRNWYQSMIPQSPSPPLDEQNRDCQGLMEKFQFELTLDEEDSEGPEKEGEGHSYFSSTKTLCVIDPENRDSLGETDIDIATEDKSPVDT

The target of assay [9] is Cytochrome P450 1A2 (Homo sapiens) (UniProt P05177). Nature of the assay: p450-cyp1a2 (AID 410; calls by dose curve; also: potency is read from the fitted curve at half-maximal effect). Particulars: recombinant CYP1A2, luciferin-ME demethylation, luminescence; series mostly up to 11.4 µM. The gist of the method: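 Luminescent readout of luciferin formed from Luciferin-ME by human CYP1A2; data normalized against complete inhibition by 57 uM furafylline. Enzyme 20nM, substrate 100uM at Km, 100mM KPO4 buffer, 60 min reaction at room temperature.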
Sequence of Cytochrome P450 1A2 (Homo sapiens) (P05177 whole entry, looked up): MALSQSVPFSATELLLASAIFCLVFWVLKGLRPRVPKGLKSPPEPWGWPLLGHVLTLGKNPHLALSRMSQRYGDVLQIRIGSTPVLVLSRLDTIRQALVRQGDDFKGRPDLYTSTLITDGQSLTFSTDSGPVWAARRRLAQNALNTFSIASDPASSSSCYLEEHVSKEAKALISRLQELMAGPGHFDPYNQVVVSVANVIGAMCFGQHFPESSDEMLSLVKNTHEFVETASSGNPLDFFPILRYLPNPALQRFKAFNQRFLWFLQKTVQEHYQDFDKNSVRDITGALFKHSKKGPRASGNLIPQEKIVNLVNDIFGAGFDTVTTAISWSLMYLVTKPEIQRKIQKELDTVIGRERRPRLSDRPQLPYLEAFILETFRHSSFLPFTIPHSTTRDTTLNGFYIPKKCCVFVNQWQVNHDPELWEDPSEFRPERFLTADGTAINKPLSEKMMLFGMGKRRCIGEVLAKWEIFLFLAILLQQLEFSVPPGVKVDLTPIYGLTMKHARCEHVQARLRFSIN

In assay [10] the target is Cytochrome P450 3A4 (Homo sapiens) (UniProt P08684). The assay is described as follows: qHTS Assay for Activators of Cytochrome P450 3A4 (AID 885; active = well fitted activation curve with a large enough effect; also: nearly all actives have a fitted effect of over 65% in size). Conditions: recombinant CYP3A4, Luciferin-PPXE luminescence, 60 min; series mostly up to 11.4 µM. In outline:
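Quantitative HTS format: compounds preincubated with 20nM human CYP3A4 and Luciferin-PPXE substrate at KM, reaction started by NADPH regeneration, stopped after 60 min, luciferase luminescence read 20 min later.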

Sequence of Cytochrome P450 3A4 (Homo sapiens) (P08684 whole entry, looked up): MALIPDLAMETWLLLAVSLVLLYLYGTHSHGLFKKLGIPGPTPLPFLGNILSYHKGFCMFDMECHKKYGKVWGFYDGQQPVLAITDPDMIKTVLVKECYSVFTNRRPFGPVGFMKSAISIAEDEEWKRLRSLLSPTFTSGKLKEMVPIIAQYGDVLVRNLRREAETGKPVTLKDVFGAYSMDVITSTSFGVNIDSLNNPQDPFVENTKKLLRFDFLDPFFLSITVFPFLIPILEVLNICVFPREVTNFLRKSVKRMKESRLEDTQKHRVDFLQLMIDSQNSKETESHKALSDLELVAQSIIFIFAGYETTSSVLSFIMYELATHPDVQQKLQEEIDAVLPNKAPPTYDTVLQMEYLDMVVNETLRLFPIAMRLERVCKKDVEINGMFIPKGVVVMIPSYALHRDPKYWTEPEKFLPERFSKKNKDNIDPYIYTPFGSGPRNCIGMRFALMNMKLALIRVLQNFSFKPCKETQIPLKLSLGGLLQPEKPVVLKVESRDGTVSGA

Regarding `O=C1CSC(=S)N1/N=C\c1ccc(Cl)c([N+](=O)[O-])c1`, the Potency in [1] was over 11.4 µM; in [5] it was over 46 µM; in [6] it was over 9.22 µM. Moreover, the activity change, negative = inhibition in [2] is 1.11%; in [3], 6.49%. Further, the activity, negative = inhibition in assay [4] was 1.79%. Moreover, the Potency result in assay [7] and in assay [8] was “inactive” throughout.
As to `COC(=O)c1cc(-c2ccc3ccccc3c2)[nH]c(=O)c1C#N`, the results for the Potency in [1], in [5] and in [6] were over 11.4 µM, over 46 µM and over 9.22 µM, respectively. Also, the activity change, negative = inhibition in assay [2] is -3.94%; in [3] it was 1.77%. Besides, in [4], the activity, negative = inhibition was -1.42%. Further, the Potency result in [7] and in assay [8] was “inactive” in each case.
Regarding `O=S(=O)(c1cccc(C(F)(F)F)c1)N1c2ccccc2-n2cccc2[C@H]1c1cccnc1`, the figures for the Potency in [1], in assay [5] and in assay [6] were over 11.4 µM, over 46 µM and over 9.22 µM, respectively. Moreover, the activity change, negative = inhibition in assay [2] was -23.2%; in [3] it was -6.39%. In addition, in assay [4], the activity, negative = inhibition is -6.23%. For the same molecule, the Potency entry in assay [7] and in [8] was “inactive” each time.
For the molecule `O=C(Nc1c[nH]c(=O)[nH]c1=O)Oc1ccccc1`, the Potency in [1] was over 11.4 µM; in assay [5], over 46 µM; in assay [6], over 9.22 µM. In addition, the activity change, negative = inhibition in [2] is 1.22%; in [3], 2.28%. Also, the activity, negative = inhibition in assay [4] is -1.82%. The Potency entry in assay [7] and in assay [8] was “inactive” in each case.
Consider `CCOC(=O)c1c2c(n3ccccc13)C(=O)c1ccccc1C2=O`, for which the Potency in assay [1] was over 11.4 µM; in assay [9] it was 0.1 µM (active); in [5], over 46 µM; in assay [6], over 9.22 µM. For the same molecule, the activity change, negative = inhibition in assay [2] is 19.9%. Besides, the Potency result in [8] and in [10] was “inactive” each time.
For the molecule `O=C1c2cccc(O)c2C(=O)c2c(O[C@@H]3O[C@H](CO)[C@@H](O)[C@H](O)[C@@H]3O)cccc21`, the Potency in assay [1] was 2.95 µM (active); in assay [5], over 46 µM; in assay [6] it was over 9.22 µM. Further, the activity change, negative = inhibition was 29.9% in assay [2] and 5.22% in assay [3]. The activity, negative = inhibition in assay [4] was 8.12%. For the same molecule, the Potency result in [7] and in assay [8] was “inactive” throughout.
On to `Cc1cc2cc3c(=O)[nH]c(=O)[nH]c3nc2cc1C`, for which the Potency in assay [1] was over 11.4 µM; in [5], over 46 µM; in [6] it was over 9.22 µM. In addition, the activity change, negative = inhibition in [2] was -6.37%; in assay [3], 11.7%. The activity, negative = inhibition in [4] was -6.9%. For the same molecule, the Potency result in assay [7] and in [8] was “inactive” in each case.
As to `COc1ccc(-c2nc3cnc(OC)nc3n(Cc3cccs3)c2=O)cc1`, the Potency was over 11.4 µM in assay [1], over 9.22 µM in assay [5] and over 46 µM in assay [6]. In addition, the results for the activity change, negative = inhibition in [2] and in assay [3] were 20.7% and 8.9%, respectively. For the same molecule, the activity, negative = inhibition in assay [4] was 14.3%. For the same molecule, in [7], the Potency entry was “inactive”.
Turning to `N[C@@]1(C(=O)O)CCC[C@@H]1C(=O)O`, the Potency in [1] is over 11.4 µM; in [5], over 46 µM; in assay [6] it was over 9.22 µM. Moreover, the activity change, negative = inhibition in assay [2] was 6.92%; in assay [3] it was 10.2%. In assay [4], the activity, negative = inhibition is 9.09%. Further, the Potency entry in assay [7] and in [8] was “inactive” each time.
On to `c1ccc(CCNCc2ccco2)nc1`, for which the Potency in assay [1] is over 11.4 µM; in assay [5] it was over 46 µM; in assay [6], over 9.22 µM. Besides, the activity change, negative = inhibition in assay [2] was 3.76%; in assay [3] it was -2.01%. Also, the activity, negative = inhibition in assay [4] was 1.92%. Also, the Potency result in assay [7] and in assay [8] was “inactive” each time.
For the molecule `Cc1nc(-c2ccccc2)c(Cc2ccccc2O)c(=O)[nH]1`, the Potency in assay [1] is over 11.4 µM; in assay [5], over 46 µM; in [6], over 9.22 µM. Also, the activity change, negative = inhibition in assay [2] was -9.11%; in assay [3] it was 4.59%. Also, the activity, negative = inhibition in [4] was 0.211%. For the same molecule, the Potency result in assay [7] and in assay [8] was “inactive” in each case.
Turning to `CC(CO)(CO)Nc1ncnc2ccccc12`, the Potency is over 11.4 µM in assay [1], over 46 µM in assay [5] and over 9.22 µM in assay [6]. For the same molecule, the figures for the activity change, negative = inhibition in assay [2] and in assay [3] were 4.46% and 9.62%, respectively. The activity, negative = inhibition in assay [4] is 12.4%. For the same molecule, the Potency entry in [7] and in [8] was “inactive” each time.
For the molecule `CN(C)Cc1cc(C(=O)O)cc(CN(C)C)c1O`, the Potency in assay [1] is over 11.4 µM; in assay [5], over 46 µM; in assay [6] it was over 9.22 µM. The activity change, negative = inhibition in assay [2] was 4.91%; in assay [3] it was 3.37%. Further, the activity, negative = inhibition in assay [4] is -1.77%. Also, the Potency result in assay [7] and in assay [8] was “inactive” throughout.
As for `O=C(O)CCCN1CCCCC1`, the Potency in assay [1] was over 11.4 µM; in assay [5], over 46 µM; in assay [6] it was over 9.22 µM. The activity change, negative = inhibition was 9.35% in assay [2] and 1.19% in assay [3]. Besides, in [4], the activity, negative = inhibition was 9.26%. Moreover, the Potency result in assay [7] and in assay [8] was “inactive” throughout.
In the case of `O=C(O)CSc1ccc(N=C=S)cc1`, the Potency in assay [1] was over 11.4 µM; in assay [5], over 46 µM; in [6], over 9.22 µM. For the same molecule, the activity change, negative = inhibition in assay [2] is 7.13%; in assay [3], 27.9%. The activity, negative = inhibition in [4] is 5.22%. Further, the Potency result in [7] and in assay [8] was “inactive” throughout.
`Cc1cc2c(=O)[nH]c(N)nc2nc1C`: the Potency in assay [1] is over 11.4 µM; in [5], over 46 µM; in assay [6], over 9.22 µM. Also, the activity change, negative = inhibition in [2] is 1.82%; in assay [3] it was 7.25%. Further, the activity, negative = inhibition in [4] is 9.62%. Further, the Potency result in assay [7] and in assay [8] was “inactive” in each case.
